Results published in PubChem BioAssay (NCATS).
Records with an inconclusive call do not appear. Values without a mark were called inactive. Calls of active or inactive are those of the source. The call rests on the fitted dose curve; in most records, active means well fitted inhibition curve with a large enough effect; inconclusive means small, poorly fitted or top-dose-only effect; inactive means flat fitted curve, though single readings scatter.

Assay: qHTS assay for small molecule disruptors of mitochondrial membrane potential screened against the NCATS CANVASS Library (AID 1347389); further: nearly all actives have a fitted effect of over 60% in size
Conditions: HepG2 mitochondrial membrane potential, m-MPI red/green ratio, 1.5 h; series mostly up to 46.1 µM; activity change, negative = depolarization: at the top concentration
Method in brief: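 Mitochondrial depolarization in HepG2 cells is scored as a falling aggregate-to-monomer fluorescence ratio after 1 hr compound exposure and 30 min staining with Mito-MPS dye at 37C, each compound tested as an 11-point titration.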
On the % scale 0 is the no-effect control and ±100 the full control effect; potency means the concentration at half of the fitted maximal effect.

SMILES	activity change, negative = depolarization [%]	Potency
C/C1=C/[C@@H](C)[C@H](O)[C@@H](O)/C=C/CC/C=C/C(=O)O[C@@H]1[C@H](C)C(=O)CCCC1CC(=O)NC(=O)C1	6.89	–
CC(=O)Oc1cc2c(c(OC(C)=O)c1C1CCc3cc(Cl)c(Cl)n31)C(=O)n1c-2cc(Cl)c1Cl (configuration not stated)	–	2.09 µM (active)
CC(C)=CC[C@H]1C[C@@]2(CC=C(C)C)C(=O)[C@](CC=C(C)C)(C(=O)C(C(=O)c3ccccc3)=C2O)C1(C)C	–	7.41 µM (active)
C[C@]12CC[C@]3(C1)[C@H](CC2=O)C[C@@H](OC(=O)c1ccccc1)[C@H]1[C@](C)(C(=O)O)CCC[C@@]13C	-4.26	–
CC(=O)O[C@H]1c2ccccc2-c2c3c(cc4c2[C@@H]1N(C(C)=O)CC4)OCO3	3.97	–
C=C[C@](Cl)(CBr)CCC=C(C)C	4.7	–
COc1cc2c(cc1OC)[C@@H](c1ccc3c(c1)OCO3)C(C)C(C)C2=O (some centres not stated)	7.69	–
C[C@H]1C=C[C@H]2CCCC[C@@H]2[C@H]1C(=O)[C@H]1CC2=C(C(=O)O)CCN2C1=O	0.979	–
CC(C)[C@]12CC[C@@]3(C)[C@H](C)CC[C@H](O)[C@@]3(CC1)c1cc3c(cc12)[nH]c1ccccc13	–	11.7 µM (active)
CC(C)=CCC[C@]12c3cc4c(cc3CC[C@@]1(C)[C@H](C)CC[C@@H]2O)[nH]c1ccccc14	–	20.9 µM (active)
COc1cc(O)c(C(=O)[C@@H]2[C@H](CC=C(C)C)C(C)=CC[C@H]2c2ccccc2)c(O)c1	–	4.67 µM (active)
C=C(C)CC[C@H](Cc1c(O)cc(O)c2c1O[C@H](c1ccc(O)cc1)CC2=O)C(=C)C	–	8.31 µM (active)
